Assay outcomes from PubChem.
Most compounds without a hit are left out; they make up all but 6.5% or so of the library.
MARV entry inh – blocks Marburg virus binding to or entry into cells. Marburg virus pseudotyped entry inhibition, cell reporter. 300,000 tested, 1.8% active. Potency, µM (highest dose often 37.8 µM), inactives show at the highest dose activity change, negative = inhibition, hits mostly inhibitors; calls by dose curve; tested in HEK293 cells; further: potency means the concentration at half of the fitted maximal effect
FMDV antiviral – foot and mouth disease virus antiviral activity; FMDV antiviral cell-based qHTS; 410,000 tested, 1.2% active; Potency, µM (top dose mostly 57.9 µM), for inactives: top-dose activity change, negative = inhibition, actives largely listed as inhibitors; calls by dose curve; tested in HEK293T cells; further: read-out not given here; potency means the concentration at half of the fitted maximal effect; nearly all actives have a fitted effect of over 45% in size
LASV entry inh – inhibitors of Lassa virus binding or cell entry; Lassa virus pseudotype entry inhibition, cell reporter; 300,000 tested, 1.2% active; Potency, µM (titrated, usually from 37.9 µM), for inactives: top-dose activity change, negative = inhibition, hits mostly inhibitors; calls by dose curve; tested in HEK293 cells; further: potency means the concentration at half of the fitted maximal effect; nearly all actives have a fitted effect of over 50% in size
VACV mCherry inh – inhibitors of vaccinia virus infection (mCherry reporter signal); AID 720579; Vaccinia virus mCherry reporter infection, fluorescence; Potency, µM (highest dose often 36.5 µM), inactives show top-dose activity change, negative = inhibition, most hits filed as inhibitors; 310,000 tested, 0.63% active; calls by dose curve; tested in A549 cells; further: potency means the concentration at half of the fitted maximal effect; nearly all actives have a fitted effect of over 35% in size
HCMV inh – human cytomegalovirus inhibition; HFF cells, HCMV-luciferase reporter, 72 h; hits give low values; activity change, negative = inhibition, % at 57.5 µM; 410,000 tested, 4.5% active; in the data active means activity change below about -60%; inconclusive means no clear call, values can overlap the other calls; inactive means above about -39%
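Two-dose cell screen: HFF monolayers treated with compounds and infected with luciferase-expressing HCMV at 1 PFU/cell, 72 h at 37C, then lysed for luciferase measurement.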
VACV Venus inh – vaccinia inhibition (Venus reporter). Vaccinia virus Venus reporter expression, fluorescence. Potency, µM (series often up to 36.5 µM), for inactives: at the highest dose activity change, negative = inhibition, hits mostly inhibitors. 330,000 tested, 0.46% active; calls by dose curve; tested in A549 cells; further: potency means the concentration at half of the fitted maximal effect; nearly all actives have a fitted effect of over 30% in size
* = called active by the depositor; i = inactive; ? = inconclusive; · = no result shown; [ ] = remark or other dose. On the % scale 0 is the no-effect control and ±100 the full control effect.

SMILES	MARV entry inh	FMDV antiviral	LASV entry inh	VACV mCherry inh	HCMV inh	VACV Venus inh
C=CCOc1ccccc1CNc1ccc2c(c1)OCCO2	?	17.8µM*	11.2µM*	-25.5%	·	-14.9%
COc1ccc(NC(=O)c2ccc(Cl)nc2)cc1S(=O)(=O)N1CCOCC1	·	-19.5%	·	·	119.3	·
CCN1C(=NCCCOC(C)C)NC(c2ccccc2)C(C(=O)OC)=C1C (stereo unspecified)	-3.1%[14.2 µM]	·	?	·	·	·
CCN(C)C(=O)C1=COC2=NC(=O)N(Cc3cccc(Cl)c3)CCN12	·	·	·	·	-7.1	·
CCc1ccc(-n2nc(C)c3c(C)cc(=O)n(CC(=O)N(CC)Cc4ccccc4)c32)cc1	·	0.0%	-8.8%[46.1 µM]	-3.0%	21.3	-1.8%
Cc1ccc(S(=O)(=O)N2[C@@H](c3ccc(Cl)cc3)C(C(=O)O)=CC[C@H]2c2ccc(Cl)c(Cl)c2)cc1	·	-24.6%	·	?	-64.4*	-25.4%
CCc1ccc(NCc2cc3ccc(OC)cc3n(CC(=O)Nc3cccc(Cl)c3C)c2=O)cc1	·	-7.9%	1.7%[46.1 µM]	-10.6%	9.4	-1.2%
Cc1ccc2[nH]cc(/C=C/c3cc[n+](C)cc3)c2c1	5.01µM*	-10.8%	?	?	-100.0*	51.5%
Cc1cccc(C)c1OCC(=O)N(Cc1ccc(Cl)cc1)CC1CCCO1 (stereo unspecified)	?	-9.6%	-13.9%[46.1 µM]	-15.6%	-22.0	-16.6%
S=C1SCN(Cc2cccs2)CN1Cc1cccs1	·	1.9%	·	-3.5%	?	-10.7%
CCc1nn(CC(=O)NCCN2CCN(C)CC2)c(=O)c2cc3occc3n12	16.0%	-18.4%	-7.3%	·	-103.7*	?
Cc1ccccc1CCNC(=O)Cn1nc(C)c2c(C)n(-c3ccccc3)nc2c1=O	·	-17.1%	·	·	-39.2	·
COc1cc2c(cc1C(F)(F)F)N(C(=O)Nc1cc(F)cc(-c3cccnc3)c1)CC2	1.26µM*	-4.4%	·	-4.7%	·	-26.9%
CCc1ccc(C2CC(c3ccc(C)cc3)Nc3nc(N)nn32)cc1 (stereo unspecified)	2.6%	-18.4%	7.2%	100µM*	7.6	31.6µM*
COC(=O)[C@]12CCCCC=C1N(Cc1cccc3ccccc13)C(=O)[C@H](CC(=O)NCCC(C)C)C2	·	-25.8%	·	0.6%	-61.2*	-10.4%
O=C(Nc1ccc([N+](=O)[O-])cc1Cl)c1cc(Br)ccc1O	·	·	·	3.55µM*	·	0.794µM*
CCOc1ccccc1CN1CCC(CO)(CCOc2ccccc2)CC1	-8.9%[46.1 µM]	-11.8%	-15.1%	-14.7%	-20.9	-12.4%
CCC(C(=O)NCC1CCCO1)N(Cc1ccc(F)cc1)C(=O)CNS(=O)(=O)c1ccccc1 (stereo unspecified)	-2.6%[46.1 µM]	23.1%	-2.2%	-18.6%	-70.6*	-6.9%
CCOc1ccc(CNC(=O)C2=Cc3cc(Br)ccc3OC2)cc1OC	·	-0.8%	-1.6%[46.1 µM]	-7.3%	-8.8	-6.5%
COc1cc2c(NC3CCN(C)CC3)nc(N3CCCN(C)CC3)nc2cc1OCCCC(C)C	·	·	·	?	·	12.6µM*
C/C(=N\Nc1nc2ccccc2[nH]1)c1ccccn1	·	·	·	·	-98.2*	·
Cc1cc(C)nc(/N=C(\N)Nc2ccc(OCc3ccccc3)cc2)n1	?	28.2µM*	?	?	-74.7*	?
O=C(CSc1n[nH]c(=O)n1C1CC1)Nc1cc(Cl)ccc1Oc1ccccc1	8.2µM*	14.1µM*	?	·	-0.2	·
CCCCc1ccc(C(=O)Nc2ccc3nc(N(CC)CC)cc(C)c3c2)cc1	?	?	-10.5%[46.1 µM]	-16.2%	-60.8*	-18.8%
CCCNC(=O)/C=C/c1ccc(S(=O)(=O)Nc2ccccc2OC)cc1	?	-16.1%	5.01µM*	i	-37.3	-11.1%
SMILES	MARV entry inh	FMDV antiviral	LASV entry inh	VACV mCherry inh	HCMV inh	VACV Venus inh
CCN1CCN(Cc2ccc(NC(=O)c3cc(NC(=O)c4ccc5n[nH]nc5c4)cc(OC)c3)cc2C(F)(F)F)CC1	·	-11.0%	·	i	-7.2	-1.4%
CCN(CC)S(=O)(=O)c1ccc(C(=O)N2CC(=O)Nc3ccc(F)cc3C2c2ccccc2)cc1 (stereo unspecified)	-26.2%[46.1 µM]	-0.9%	?	-12.9%	-10.3	-11.5%
OCCN(CCO)CC(O)CN1c2ccccc2Sc2ccccc21 (stereo unspecified)	0.0%	-5.8%	·	·	·	·
CC(=O)N1CCC[C@H]1C(=O)NCC1Cc2cc(F)cc(-c3ccc(F)c(C)c3)c2O1 (stereo partly specified)	·	1.8%	·	-14.4%	·	-1.8%
CC1CCCCc2cc(O)ccc2OC(=O)CC1 (stereo unspecified)	·	·	·	·	-10.6	·
COc1ccccc1-c1ccc([C@@H]2C[C@H]3[C@H](CON3C)CN2CC2CCCCC2)cc1	·	·	·	·	-16.4	·
COc1cc(C(=O)Nc2ccc(OCc3cc(=O)n4cccc(C)c4n3)cc2)cc(OC)c1OC	·	0.0%	-19.5%[46.1 µM]	8.91µM*	-11.5	?
CCOC(=O)CNC(=O)CSc1ncnc2c1cnn2-c1ccc(C)cc1	?	8.8%	?	4.4%	-7.5	9.3%
COc1ccc(C(=O)Nc2cc(C(C)C)c(O)c(S(=O)(=O)c3ccc(OC)cc3)c2C)cc1	?	60.8%	1.9%[46.1 µM]	-11.4%	-103.7*	-15.8%
COc1ccc(OC)c(C2NC(=O)N(C)C(C)=C2C(=O)OCc2ccccc2)c1 (stereo unspecified)	·	?	·	·	10.3	·
CCS(=O)(=O)c1ncc(Cl)c(C(=O)NCc2ccccc2)n1	?	?	?	-13.9%	-100.0*	-10.0%
O=C1c2ccccc2C(=O)c2c(NCCCN(CCO)CCO)cccc21	?	?	6.3%	?	-102.8*	-10.2%
COc1cccc(Cn2c(=O)c(-c3cc(F)cc(F)c3)nc3cnc(N(C)C)nc32)c1	·	-9.1%	·	·	·	·
Cc1ccc2nc(N=C(N)N)nc(C)c2c1	?	?	-12.8%	i	-89.0*	-19.7%
Cc1ccc2cc(CNC(C)CO)c(N3CCC(O)CC3)nc2c1 (stereo unspecified)	·	9.7%	·	6.5%	·	25.1%
COc1ccc(C(=O)C/C(=C\C(=O)c2ccc(C)cc2)c2ccccc2)cc1	?	-15.4%	?	·	-97.9*	·
CCCN(CCC)CCNC(=O)C1CCN(Cc2nc(-c3ccc(Cl)cc3)oc2C)CC1	10.3µM*	-4.8%	?	·	-8.9	·
Cc1cccc2c1N(C(=O)CN1C(=O)c3ccccc3C1=O)C(C)(C)c1ssc(=S)c1-2	?	?	0.1%	-22.7%	-24.7	-11.6%
CN(C)C=NC(=O)c1ccc(N2CCN(c3ncc(C(F)(F)F)cc3Cl)CC2)cc1	-28.1%	-11.8%	?	·	-19.4	-11.6%
COc1ccc(/C=C2/SC(=O)N(CCC(=O)Nc3ccc(C)cc3)C2=O)cc1OC	-0.6%	·	·	·	-7.4	·
COc1cccc(NC(=O)C2=COC3=NC(=O)N(Cc4ccccc4)CCN23)c1	·	·	·	·	-38.3	·
Nc1c(C(=O)C2CC2)sc2nc(-c3ccccc3)cc(C(F)(F)F)c12	?	23.2%	-14.0%	·	-77.1*	·
C[C@@H]1CN([C@H](C)CO)C(=O)c2cc(NS(=O)(=O)c3ccc(F)cc3)ccc2O[C@@H]1CN(C)Cc1ccc(Cl)c(Cl)c1	·	?	·	?	-19.3	10µM*
Cc1ccc(NC(=O)c2cc(S(=O)(=O)N3CCC4(CC3)OCCO4)ccc2F)cc1Cl	·	-11.9%	-30.0%[46.1 µM]	-0.7%	12.8	-8.1%
COc1ccc(/C=C/c2nccc3ccccc23)cc1OC	·	·	·	-22.3%	·	-15.5%
COc1ccc(-c2ccc(SC)nn2)cc1	?	-70.0%	3.55µM*	-5.7%	-18.9	-5.2%
O=C(O)c1ccc(N/N=C/c2c(F)cccc2Cl)cc1	·	31.6µM*	·	·	?	·
